According to PubChem BioAssay AID1209 (Sanford-Burnham Center for Chemical Genomics, 2008):
In all, about 190,000 compounds went through this assay and about 810 (0.43%) were called active. No stated cut-off is given here; in the data, active means inhibition above about 50%; inactive means the rest. The list comes from a sample in which actives are over-represented; it also holds similar structures and randomly drawn compounds.

Biological target: Mannose-6-phosphate isomerase (Homo sapiens) (UniProt P34949)
Assay: inhibitors of human PMI, primary screen, biochemical, fluorescence intensity, coupled assay (AID 1209);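 further: plate controls were DMSO vehicle for no effect and wells lacking substrate for full effect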
Conditions: purified PMI enzyme, at 20 µM, active compounds read high

Mannose-6-phosphate isomerase (Homo sapiens), sequence (P34949 whole entry, looked up): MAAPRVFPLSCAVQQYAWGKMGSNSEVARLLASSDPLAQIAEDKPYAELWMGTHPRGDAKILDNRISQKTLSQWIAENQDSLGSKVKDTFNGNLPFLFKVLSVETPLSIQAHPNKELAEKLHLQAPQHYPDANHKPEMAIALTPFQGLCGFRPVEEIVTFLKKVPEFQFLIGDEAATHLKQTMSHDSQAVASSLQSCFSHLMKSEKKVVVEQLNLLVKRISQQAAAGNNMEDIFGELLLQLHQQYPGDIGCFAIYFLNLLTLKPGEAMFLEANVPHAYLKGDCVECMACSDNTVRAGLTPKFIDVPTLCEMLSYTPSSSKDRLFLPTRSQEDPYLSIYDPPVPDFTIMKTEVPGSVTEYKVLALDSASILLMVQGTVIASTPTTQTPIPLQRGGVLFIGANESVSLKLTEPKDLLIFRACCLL

inhibition, inactive:
COC(=O)c1[nH]c2ccccc2c1NC(=O)CCN1CCN(C2CCCCC2)CC1 3.6%
COc1cc(/C=C2\SC(=Nc3ccccc3)N(CCc3c[nH]c4ccccc34)C2=O)ccc1OC(C)C(=O)O (stereo not drawn) 8%
Cc1ccc(-n2nnc3c(=O)n(Cc4ccccn4)cnc32)cc1C -5.8%
COc1ccc(O)c(/C=N/NC(=S)Nc2cccc(S(=O)(=O)N(C)C)c2)c1 -10.9%
CCn1c(SCC(=O)N/N=C/c2cc(OC)c(O)c(OC)c2)nc2ccccc21 -0.1%
COCCn1cc(C(=O)c2cc(Br)ccc2O)cc(C#N)c1=O -5.8%
COc1cccc(/C=N/NC(=O)C(=O)N/N=C/c2cccc(OC)c2OC)c1OC -0.6%
O=C(CCN1C(=O)C2CC=C(Cl)CC2C1=O)NC1CCCCC1 (stereo not drawn) -7.8%
Cc1nc2ccccc2c(=O)n1/N=C/c1cn(-c2ccccc2)nc1-c1cccs1 -10.8%
Cc1c(C(=O)N/N=C/c2ccccc2)[nH]c2ccc(Cl)cc12 2.8%
Cc1ccc2nc(SCC(=O)NC(=O)NCc3ccco3)[nH]c2c1 6.4%
Cc1cccc(CSC2=NCCN2C(=O)C2CC2)c1 5.8%
O=[N+]([O-])c1ccc(Sc2n[nH]c(-c3ccco3)n2)nc1 8.5%
COc1cnn(C(C)(C)C)c(=O)c1Cl -0.3%
C=CCn1c(SCC(=O)NC2CCS(=O)(=O)C2)nc2sc(CC)cc2c1=O (stereo not drawn) -1.4%
CNCc1ccccc1Sc1cc(O)ccc1O 19.1%
Cn1ccnc1Sc1cc(NCCCO)c([N+](=O)[O-])c2nonc12 -0.6%
c1ccc(CNc2ncnc3nc[nH]c23)nc1 8.8%
COc1ccccc1C(=O)Nc1ccc(N2CCCCC2)cc1 -4.3%
Cc1cc(C)c2cc(CNC3CCCC3)c(Cl)nc2c1 8.6%
Cc1ccc(-c2cc(-c3ccccc3)nc(Cl)n2)cc1 16.6%
CCCNCC(O)Cn1c2ccccc2n2c(=O)cc(C)c(C#N)c12 (stereo not drawn) -6%
Cc1ccc(-n2c(N)c(C(=O)N3CCOCC3)sc2=S)cc1 36.2%
O=C(CCN1CCCCC1)c1ccc2c(c1)OCCO2 36.1%
CCn1c2ccccc2c2nc3ccccc3nc21 4.5%
COc1ccc(CC(=O)O)cc1O 2.3%
N#C/C(=C\c1ccccc1)C(=O)NC(=O)Oc1ccccc1 11.3%
COc1ccc(NC(=O)Nc2ccc3nccnc3c2)cc1 -6.9%
CN1CCc2nc(SCC(=O)Nc3ccc(OC(F)(F)F)cc3)c(C#N)c(-c3cccs3)c2C1 15.7%
O=S(=O)(Nc1ccc(N2CCCCC2)cc1)c1ccccc1 17%
Cc1cccc(NC(=S)NNC(=O)c2csc(C)c2)c1 -3.7%
CCn1c(Cc2ccccc2)nnc1SCC(=O)Nc1cc(C)on1 -6.5%
CC1(C)CC(=S)Nc2ccccc2S1 41.8%
COc1ccc(S(=O)(=O)NN=C2CCCCC2)cc1 -30.4%
COc1ccc(OC)c(NC(=O)C2C(C(=O)O)C3(Cl)C(Cl)=C(Cl)C2(Cl)C3(Cl)Cl)c1 (stereo not drawn) 18.2%
COc1ccc(/C=N/Nc2nc(N3CCCC3)nc(N3CCCC3)n2)cc1O -10.3%
Cc1ccc(Nc2c(F)c(F)c(F)c(F)c2C(=O)O)cc1 -24%
O=C(CSc1nnc(-c2c[nH]c3ccccc23)o1)c1ccc(-c2ccccc2)cc1 9%
COc1cc(C(=S)N2CCCC2)cc(OC)c1O 17.5%
CCOC(=O)c1c(-c2ccc(C)s2)csc1NC(=O)c1cccs1 1.1%
CC(=O)Nc1ccc(C(=S)NCc2ccco2)cc1 9.7%
Cc1cc(O)c2c(c1)C(O)(C1OC(CO)C(O)C(O)C1O)c1cccc(O)c1C2=O (stereo not drawn) 2%
O=C(c1cccnc1)N1CCN(c2ccc(Cl)cc2)CC1 -6.6%
Cc1cccc(C)c1OCc1nnc(NC(=O)CSc2ccc(Cl)cc2)s1 9.2%
Cc1cc(C)c(C#N)c(SCc2[nH]nc3c2C(c2ccc(F)cc2)C(C#N)=C(N)O3)n1 (stereo not drawn) 12.8%
CC(OC(=O)c1cccnc1Cl)C(=O)Nc1ccc2c(c1)OCCO2 (stereo not drawn) -6.6%

inhibition, active:
Oc1ccc2ccccc2c1C=Nc1ccc(Cl)cn1 56.1%
CCOC(=O)c1sc(NC(=O)c2cc(-c3ccc(C)cc3)nc3ccccc23)c(C#N)c1C 67.7%
O=C(CCNc1ccc(Cc2ccncc2)cc1)c1ccc([N+](=O)[O-])cc1 64.4%
COc1cc(CNc2ccc(N3CCCC3)cc2)ccc1OCc1ccccc1 86.4%
CCOc1cc(C(=S)N2CCOCC2)ccc1O 66.8%
Cc1cc(SCC(=O)N/N=C/c2ccc(O)c(O)c2O)c(C)cc1Br 79.9%
O=[N+]([O-])c1ccc(Sc2n[nH]c(-c3ccncc3)n2)nc1 60.8%
C1=C(c2ccc(-c3ccccc3)cc2)Nc2ncnn2C1c1ccco1 (stereo not drawn) 52.3%
CCS(=O)(=O)Nc1ccc2[nH]c(=O)[nH]c2c1 52.1%
Nc1ccccc1NC1CCCCC1 64.3%
CCN(CC)C(=S)SC1=CCS(=O)(=O)C1 102%
O=[N+]([O-])c1c(NCCCO)cc(Sc2ccc(Cl)cc2)c2nonc12 50.2%
